Screening data: PubChem, National Center for Advancing Translational Sciences (NCATS)
Lassa entry inh: Lassa virus entry inhibition; Lassa virus pseudotype entry inhibition, cell reporter; AID 540256; Potency, µM (top dose mostly 37.9 µM), actives largely listed as inhibitors; 1.2% of 300,000 active; calls by dose curve; tested in HEK293 cells; note: nearly all actives have a fitted effect of over 50% in size
HCV inh: HCV inhibition; Huh7.5.1 HCVcc-Cre infection, luciferase reporter, 44 h; Potency, µM (top dose mostly 41.8 µM), hits mostly inhibitors; 3.4% of 340,000 active; AID 651820
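Reporter virus HCVcc-Cre (~0.5 moi) infects cells exposed to compound; seeding density 1,000 cells/well with 4 h settling beforehand. Luminescence, 15 sec read, taken 44 h post-infection following a 15 min RT substrate incubation.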
Pf growth 48h: inhibits P. falciparum growth in the first generation, 48 h; P. falciparum luciferase growth in erythrocytes, 48 h; Potency, µM (series often up to 28.7 µM), actives largely listed as inhibitors; 5.9% of 310,000 active; AID 504832
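Firefly luciferase activity from engineered P. falciparum reports growth; inhibitors lower the luminescent signal. Cultures contained 2% hematocrit erythrocytes at 0.1% final parasitemia.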
HCMV antiviral: blocks human cytomegalovirus replication | activity change, negative = inhibition, % at 57.5 µM | HFF cells, HCMV-luciferase reporter, 72 h; stronger effect = lower value | 4.5% of 410,000 active; in the data active = activity change below about -60%; inconclusive = no clear call, values can overlap the other calls; inactive = above about -39%
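Cell-based, HFFs, 1000 cells/well, 16 h 37C; cpds in DMSO + HCMV-luc, MOI 1 PFU/cell; 72 h 37C; OneGlo luminescence after 5 min RT; norm. to buffer vs Salinomycin 10uM.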
MARV entry inh: Marburg virus entry inhibition; Potency, µM (top dose mostly 37.8 µM), hits mostly inhibitors; 1.8% of 300,000 active; AID 540276; Marburg virus pseudotyped entry inhibition, cell reporter; calls by dose curve; tested in HEK293 cells
Pf growth 96h: inhibits malaria parasite growth, 96 h; P. falciparum luciferase reporter growth, 96 h; Potency, µM (doses to about 28.7 µM), most hits filed as inhibitors; 6.9% of 320,000 active
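Two parasite generations (96 h, 37 C, 5% CO2) of compound exposure in infected erythrocytes (0.05% parasitemia, 2% hematocrit). Luciferase-reporter P. falciparum; decreased luminescence indicates inhibited growth, aimed at apicoplast-acting delayed death.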
Numbers stand for hits; i = inactive; ? = inconclusive; nt = no result shown; + = active, no number; [ ] = another dose, or the depositor's remark. Hits are enriched below; roughly 14% of the tested compounds scored in any of these assays. Unless noted, calls come from the whole dose curve; as a rule, active = well fitted inhibition curve with a large enough effect; inconclusive = small, poorly fitted or top-dose-only effect, or another doubt; inactive = no such curve, though single readings can be large or run the other way.

SMILES	Lassa entry inh	HCV inh	Pf growth 48h	HCMV antiviral	MARV entry inh	Pf growth 96h
Cc1cccc(OCC(=O)Nc2nnn(C)n2)c1C	i	i	i	-102	i	i
CC(C)C[C@H]1COc2cc(N3CCCC3)ccc2S(=O)(=O)N1	nt	nt	nt	i	?	nt
CC(Sc1nnc(COc2ccc([N+](=O)[O-])cc2)n1C)C(=O)O (stereo not drawn)	i	i	i	i	i	i
O=C(Nc1ccccc1)c1ccc(N2CCN(c3ccccn3)CC2)c(S(=O)(=O)N2CCOCC2)c1	i	i	nt	i	?	3.7µM
O=C(NCc1c(-n2cccc2)sc2c1CCCC2)Nc1cccc(C(F)(F)F)c1	i	nt	nt	-73.0	i	nt
COC(=O)/C=C/C(=O)Nc1cccc(C(F)(F)F)c1	i	i	?	-74.1	?	?
COc1ccc2[nH]c(C)c(CN3CCCCC3)c(=O)c2c1	i	i	i	i	i	?
N#C/C(=C/C1=C(N2CCOCC2)C(=C/c2ccc(Cl)cc2)/CC1)C(=O)Nc1ccccc1F	i	i	nt	i	i	nt
CC1(C)OC1COc1c2ccoc2cc2oc(=O)ccc12 (stereo not drawn)	nt	i	i	?	nt	0.37µM
Cc1ccc(C)c(NC(=O)CCCCCCCCCCC2COCCO2)c1 (stereo not drawn)	i	?	i	?	i	13µM
O=C(COc1ccccc1)Nc1nnc(SCc2cc(=O)c3ccccc3[nH]2)s1	i	nt	nt	i	nt	nt
O=C(O)CN1CCN(Cc2cccc(Cl)c2)C1=O	i	i	i	i	?	i
CCCCCNC(=O)c1c[nH]c2ccc(S(=O)(=O)N3CCC(C)CC3)cc2c1=O	i	nt	nt	i	nt	nt
Cc1cc(N2CCN(C)CC2)nc2ccc(NC(=O)Nc3cccc(Cl)c3)cc12	?	nt	nt	-98.9	nt	nt
CCO[C@@H]1c2c(ccc3ccc(=O)oc23)OC(C)(C)[C@@H]1O	nt	i	i	i	nt	i
C[C@H](O)[C@@H](C(=O)N1CCN(C(=O)OC(C)(C)C)CC1)n1cc(CCCCNC(=O)OC(C)(C)C)nn1	nt	i	i	i	nt	i
COc1cc(/C=C/C(=O)N2CCN(C(=O)/C=C/c3cc(OC)c(OC)c(OC)c3)CC2)cc(OC)c1OC	i	i	i	nt	i	i
Cc1ccc(S(=O)(=O)N2CCN(C(=O)c3cc4c(s3)CCCC4)CC2)cc1	nt	i	?	i	nt	?
O=C(CN(Cc1ccco1)Cc1ccco1)Nc1cc(S(=O)(=O)N2CCCCC2)ccc1Cl	nt	10µM	13.1µM	-83.2	nt	?
COc1cc2c(cc1OC)C(C(=O)Nc1cccc(C)n1)C(c1cccnc1)N(C)C2=O (stereo not drawn)	i	i	i	i	i	i
CCN(CCOC(=O)Nc1ccc(Cl)cc1)C(=O)Nc1ccc(Cl)cc1	nt	nt	nt	i	nt	nt
CC(=O)Nc1cc(-c2nc3ccccc3s2)ccc1C	i	nt	nt	i	nt	nt
CC(=O)N1CCN(C(=O)c2ccc(Cl)c(NC(=O)c3cccs3)c2)CC1	i	i	i	i	i	i
Cc1cccc(N=Cc2[nH]c3ccc(Br)c(Cl)c3c2O)c1	i	i	15µM	i	i	i
COc1cc(NC(=O)c2cnc3c(-c4ccc(F)cc4)c(C)nn3c2C)cc(OC)c1	i	nt	nt	i	nt	nt
SMILES	Lassa entry inh	HCV inh	Pf growth 48h	HCMV antiviral	MARV entry inh	Pf growth 96h
COc1ccc(-c2cc(=O)c3cc(O)ccc3o2)cc1	nt	5.6µM	i	i	nt	i
CC(C)C[C@H](NC(=O)c1nc[nH]c1C(=O)N[C@@H](CC(C)C)C(=O)OC(C)(C)C)C(=O)OCc1ccccc1	nt	i[8.37 µM]	?	-101.1	nt	?
Cc1no[n+]([O-])c1COc1cccc(/C=N/Nc2nncn2N)c1	nt	i	?	-82	nt	?
Cc1cc2oc3c(c(=O)c2cc1C)C1(C(=O)N(C)c2ccccc21)N(CCO)C3=O (stereo not drawn)	i	nt	nt	i	i	nt
Cc1occc1-c1nnc(SCC(=O)Nc2ccc(F)cc2)n1C	i	i	?	i	i	i
CCOC(=O)c1ccc(P(=O)(c2ccccc2)c2ccccc2)cc1	nt	i	i	-97	nt	i
Cc1cccc(N(C(=O)Cc2cccs2)C(C(=O)NC2CCCC2)c2ccncc2)c1 (stereo not drawn)	i	i	i	i	i	i
CC[n+]1c(/C=C/N(C)c2ccccc2)oc2ccccc21	?	?	0.93µM	-97	?	i
Cc1cc(Oc2ccc3c(-c4ccccn4)noc3n2)ccc1F	nt	nt	nt	i	nt	nt
O=C(Cn1c(=O)nc(-c2ccccc2F)c2cc(Cl)ccc21)N1CCN(c2ccccc2F)CC1	i	nt	nt	i	nt	nt
C[C@]12CC[C@@H]3c4ccc(OC(=O)c5ccccc5)cc4CC[C@H]3[C@@H]1CC[C@@H]2O	i	i	?	i	i	8.3µM
CCN(CCNC(=O)c1ccc(CSc2nc3ccncc3[nH]2)cc1)c1ccccc1	?	?	10.4µM	i	i	i
COc1ccc([C@H]2C[C@H](O)[C@@H](n3cc(COC(=O)c4ccccc4)nn3)CN2C(=O)C2CCCCC2)cc1	nt	nt	nt	-83	?	nt
COC(=O)Cc1ccc(NC(=S)N2CCCC(CO)C2)cc1 (stereo not drawn)	?	i	15µM	i	?	i
Cc1ccc(Cn2ccc(NC(=O)c3cc(-c4cccs4)on3)n2)cc1	i	i	10.4µM	i	i	?
CC(Oc1ccc(Br)cc1)C(=O)NC1CCN(Cc2ccccc2)CC1 (stereo not drawn)	i	?	i	i	12.6µM	?
COC(=O)c1[nH]c2c(c1C)C(=O)CC(c1ccc(OC)c(OC)c1)C2 (stereo not drawn)	nt	i	nt	nt	nt	i
Cc1oc2cc3oc(=O)c(CCC(=O)N4CCCCC4)c(C)c3cc2c1C	?	nt	nt	i	?	nt
O=C(c1ccc2c(c1)N(Cc1ccc(F)cc1)C(=O)c1ccccc1S2(=O)=O)N1CCCCC1	i	nt	nt	i	i	nt
Cc1ccc(C(C(=O)NC2CCCC2)N(Cc2cccnc2)C(=O)c2snc(C(N)=O)c2N)o1 (stereo not drawn)	i	i	i	i	i	?
CCCNC(=O)c1n[nH]c(=O)c2ccccc12	i	i	i	i	i	i
CCN(CC)CCCN1C(=O)CSC1c1ccc([N+](=O)[O-])cc1 (stereo not drawn)	nt	i	i	-102	nt	i
Cc1ccc(S(=O)(=O)N2CCOCC2)cc1C(=O)OCC(=O)c1ccc[nH]1	nt	11.2µM	?	i	nt	?
COc1ccc(CC(=O)Nc2ccc(S(=O)(=O)N(C)C)cc2)cc1OC	i	i	i	?	i	i
CCOc1ccc(-c2cn(CCC#N)cn2)cc1	i	i	i	i	?	6.57µM
CC1(C)CC(=O)CC(C)(C)N1O	nt	nt	nt	i	nt	nt
O=[N+]([O-])c1cccc(C2Nc3cccc4cccc(c34)N2)c1	i	i	4.1µM	i	i	i
O=C(NCc1cccc(Cl)c1)c1cc(COc2ccc3ncccc3c2)on1	?	6.3µM	i	?	?	?
CCc1ccccc1NC(=O)C1COc2ccccc2O1 (stereo not drawn)	i	i	?	i	i	2.9µM
